{
  "source": "PubChem BioAssay AID641",
  "about": "(Vanderbilt High Throughput Screening Facility, 2007)",
  "note": "Out of some 58,000 compounds screened, about 3,400 (5.9%) were called active. The sample holds actives, similar compounds and a random draw of the others, so the mix is not that of the screen. Values without a mark were called inactive.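 The calls were made as follows: active = luminescence count or its row- and column-corrected plate score outside the 99.7% band of the plate's sample wells, on either side; inactive = the rest.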",
  "data": [
    {"target": "D(1A) dopamine receptor (Homo sapiens) (UniProt P21728)", "sequence (P21728 whole entry, looked up)": "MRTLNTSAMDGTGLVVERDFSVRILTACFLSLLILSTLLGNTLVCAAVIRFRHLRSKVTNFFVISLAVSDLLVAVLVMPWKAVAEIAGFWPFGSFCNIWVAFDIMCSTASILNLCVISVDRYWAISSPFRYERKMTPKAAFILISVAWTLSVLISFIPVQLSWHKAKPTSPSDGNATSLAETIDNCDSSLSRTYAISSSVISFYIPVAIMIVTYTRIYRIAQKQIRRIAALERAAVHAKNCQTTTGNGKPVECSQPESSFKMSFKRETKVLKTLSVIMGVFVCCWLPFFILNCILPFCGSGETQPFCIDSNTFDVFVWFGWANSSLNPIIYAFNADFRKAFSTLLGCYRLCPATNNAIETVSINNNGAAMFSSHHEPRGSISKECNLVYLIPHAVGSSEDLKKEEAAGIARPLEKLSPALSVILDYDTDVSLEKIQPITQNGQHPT", "assay": "D1 CRE-luciferase signal change, two-sided – cell-based, HEK293 D1, dopamine EC30, D1 allosteric modulator project, primary screen (AID 641)", "details": "dopamine EC30 potentiation, at 10 µM, actives deviate in either direction", "values": [
      {"smiles": "Cc1ccc2c(c1)C1CN(C)CCC1N2C(=O)Cn1nnc(-c2ccccc2F)n1", "note": "(stereo not given)", "B-score": "-3.16 (active)"},
      {"smiles": "CCCCCCN=C(CC)c1c(O)n(CCCC)c(=O)[nH]c1=O", "B-score": 2.24},
      {"smiles": "CCOP(=S)(OCC)SCOC(=O)NCC(=O)OC", "B-score": 1.46},
      {"smiles": "N[C@@H](Cc1c[nH]c2ccccc12)c1nnc(SCc2c(F)cccc2Cl)o1", "B-score": -0.133},
      {"smiles": "Cc1cc(N2C(=O)C3CCCN3C2c2ccc(Cl)c(Cl)c2)no1", "note": "(stereo not given)", "B-score": 1.04},
      {"smiles": "CCC(=NCCCO)c1c(O)n(-c2ccc(OC)cc2)c(=O)[nH]c1=O", "B-score": -0.508},
      {"smiles": "CCC(=NCc1ccco1)c1c(O)n(Cc2ccccc2)c(=O)[nH]c1=O", "B-score": "10.9 (active)"},
      {"smiles": "CCN(CC)CCOC(=O)c1cc2cc(COC)ccc2o1", "B-score": 0.407},
      {"smiles": "CC(=C1C(=O)c2ccccc2C1=O)N1CCN(CCN=Cc2c(O)n(C)c(=O)n(C)c2=O)CC1", "B-score": -0.0144},
      {"smiles": "CCc1cccc2c(C#N)cn(CC(=O)N3CCOCC3)c12", "B-score": -1.07},
      {"smiles": "CCCC(C)n1[nH]c(=O)c2c1NC(=O)CSC2c1ccc(OC)c(OC)c1", "note": "(stereo not given)", "B-score": 0.346},
      {"smiles": "CCOC(=O)C(O)(c1ccc(N)c(OC)c1)C(F)(F)F", "note": "(stereo not given)", "B-score": "-4.69 (active)"},
      {"smiles": "CC(=NC1CCN(Cc2ccccc2)CC1)c1c(O)n(C)c(=O)n(C)c1=O", "B-score": 0.191},
      {"smiles": "C=Cn1ccnc1P(=S)(c1cc(N(CC)CC)ns1)c1nccn1C=C", "B-score": -0.0508},
      {"smiles": "CCOC(=O)C(O)(c1ccc(NC(=O)c2ccco2)c(OC)c1)C(F)(F)F", "note": "(stereo not given)", "B-score": 0.817}
    ]}
  ]
}
